Data reported in PubChem BioAssay (NCATS).
Records with an inconclusive call do not appear. Active and inactive are the calls of the source. Calls come from the whole dose curve; as a rule, active = well fitted curve in the direction sought with a large enough effect; inconclusive = small, poorly fitted or top-dose-only effect, or another doubt; inactive = no such curve, though single readings can be large; an effect the other way counts as inactive or inconclusive.

Legend:
[1] = qHTS profiling for inhibitors of Plasmodium falciparum proliferation (AID 504749); note: potency is the fitted concentration of half-maximal effect;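 for activity, negative = inhibition: 0% = DMSO vehicle and full inhibition = artemisinin control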; for all read-outs here: nearly all actives have a fitted effect of over 60% in size; details: P. falciparum in erythrocytes, SYBR Green DNA, 72 h; for activity, negative = inhibition: at 28.7 µM (top of the series)
Procedure, shortened: (§1)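 Parasite proliferation within erythrocytes, 72 h exposure. Endpoint: SYBR Green I fluorescence after overnight lysis at room temperature. Controls: 0.29 uM artemisinin, DMSO.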

ATS189 = assay: as above; details: P. falciparum in erythrocytes, SYBR Green DNA, 72 h; series mostly up to 28.7 µM
Procedure, shortened: as §1

C2A = assay: as above; details: P. falciparum in erythrocytes, SYBR Green DNA, 72 h; series mostly up to 28.7 µM
Procedure, shortened: as §1

CP191 = assay: as above; details: P. falciparum in erythrocytes, SYBR Green DNA, 72 h; series mostly up to 28.7 µM
Procedure, shortened: as §1

CP192 = assay: as above; details: P. falciparum in erythrocytes, SYBR Green DNA, 72 h; series mostly up to 28.7 µM
Procedure, shortened: as §1

CP201 = assay: as above; details: P. falciparum in erythrocytes, SYBR Green DNA, 72 h; series mostly up to 28.7 µM
Procedure, shortened: as §1

CP215 = assay: as above; details: P. falciparum in erythrocytes, SYBR Green DNA, 72 h; series mostly up to 28.7 µM
Procedure, shortened: as §1

CP237 = assay: as above; details: P. falciparum in erythrocytes, SYBR Green DNA, 72 h; series mostly up to 28.7 µM
Procedure, shortened: as §1

CP238 = assay: as above; details: P. falciparum in erythrocytes, SYBR Green DNA, 72 h; series mostly up to 28.7 µM
Procedure, shortened: as §1

CP268 = assay: as above; details: P. falciparum in erythrocytes, SYBR Green DNA, 72 h; series mostly up to 28.7 µM
Procedure, shortened: as §1

CP269 = assay: as above; details: P. falciparum in erythrocytes, SYBR Green DNA, 72 h; series mostly up to 28.7 µM
Procedure, shortened: as §1

CP286 = assay: as above; details: P. falciparum in erythrocytes, SYBR Green DNA, 72 h; series mostly up to 28.7 µM
Procedure, shortened: as §1

CP325 = assay: as above; details: P. falciparum in erythrocytes, SYBR Green DNA, 72 h; series mostly up to 28.7 µM
Procedure, shortened: as §1

CP329 = assay: as above; details: P. falciparum in erythrocytes, SYBR Green DNA, 72 h; series mostly up to 28.7 µM
Procedure, shortened: as §1

ECU = assay: as above; details: P. falciparum in erythrocytes, SYBR Green DNA, 72 h; series mostly up to 28.7 µM
Procedure, shortened: as §1

FAB9 = assay: as above; details: P. falciparum in erythrocytes, SYBR Green DNA, 72 h; series mostly up to 28.7 µM
Procedure, shortened: as §1

JCK = assay: as above; details: P. falciparum in erythrocytes, SYBR Green DNA, 72 h; series mostly up to 28.7 µM
Procedure, shortened: as §1

PC49 = assay: as above; details: P. falciparum in erythrocytes, SYBR Green DNA, 72 h; series mostly up to 28.7 µM
Procedure, shortened: as §1

[2] = target: ATP-dependent 6-phosphofructokinase (Trypanosoma brucei brucei) (UniProt O15648); assay: qHTS Assay to Find Inhibitors of T. brucei phosphofructokinase: hit validation (AID 492961);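 note: luminescence reports ADP formed as PFK phosphorylates fructose-6-phosphate with ATP; % is set by controls: 0 for no effect and ±100 for the full control effect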; details: T. brucei PFK, ADP-Glo luminescence; series mostly up to 51.4 µM
Procedure, shortened: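 Reaction: 0.1 M triethanolamine pH 8.0, 5 mM MgCl2, F6P 0.5 mM, ATP 0.1 mM, PFK 1.25 nM, 45 min RT. Read-out: ADP-Glo luminescence. Analysis: concentration-response fits, classed by r2 and efficacy.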

[3] = target: Luciferin 4-monooxygenase (Photinus pyralis) (UniProt P08659); assay: Biochemical firefly luciferase enzyme assay for NPC (AID 624030);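 note: purified P. pyralis luciferase at 10 nM with luciferin and ATP substrate; 0% = DMSO and -100% = full luciferase inhibition by PTC124 control; nearly all actives have a fitted effect of over 70% in size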; details: purified P. pyralis luciferase, luminescence, 5 min; series mostly up to 58.6 µM
Procedure, shortened: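 Counter-screen for direct inhibition of the luciferase enzyme by approved-drug library compounds, run at 10 nM enzyme in 50 mM Tris acetate (final). Luminescence was read within 5 min of enzyme-buffer addition and normalized to PTC124 versus DMSO (0%).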

Sequence of ATP-dependent 6-phosphofructokinase (Trypanosoma brucei brucei) (O15648 whole entry, looked up): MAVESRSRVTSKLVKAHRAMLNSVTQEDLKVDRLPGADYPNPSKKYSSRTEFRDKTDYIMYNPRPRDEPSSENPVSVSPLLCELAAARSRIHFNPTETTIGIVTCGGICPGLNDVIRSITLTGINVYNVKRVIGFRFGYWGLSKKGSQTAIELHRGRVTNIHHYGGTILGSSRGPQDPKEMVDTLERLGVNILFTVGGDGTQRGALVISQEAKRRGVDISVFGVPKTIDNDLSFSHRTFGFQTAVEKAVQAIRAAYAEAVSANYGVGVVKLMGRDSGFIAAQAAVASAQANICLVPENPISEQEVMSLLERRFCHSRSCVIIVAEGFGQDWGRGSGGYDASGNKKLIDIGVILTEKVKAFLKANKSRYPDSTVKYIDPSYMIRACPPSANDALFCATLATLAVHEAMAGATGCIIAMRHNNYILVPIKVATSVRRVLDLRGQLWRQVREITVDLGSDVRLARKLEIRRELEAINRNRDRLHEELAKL
Sequence of Luciferin 4-monooxygenase (Photinus pyralis) (P08659 whole entry, looked up): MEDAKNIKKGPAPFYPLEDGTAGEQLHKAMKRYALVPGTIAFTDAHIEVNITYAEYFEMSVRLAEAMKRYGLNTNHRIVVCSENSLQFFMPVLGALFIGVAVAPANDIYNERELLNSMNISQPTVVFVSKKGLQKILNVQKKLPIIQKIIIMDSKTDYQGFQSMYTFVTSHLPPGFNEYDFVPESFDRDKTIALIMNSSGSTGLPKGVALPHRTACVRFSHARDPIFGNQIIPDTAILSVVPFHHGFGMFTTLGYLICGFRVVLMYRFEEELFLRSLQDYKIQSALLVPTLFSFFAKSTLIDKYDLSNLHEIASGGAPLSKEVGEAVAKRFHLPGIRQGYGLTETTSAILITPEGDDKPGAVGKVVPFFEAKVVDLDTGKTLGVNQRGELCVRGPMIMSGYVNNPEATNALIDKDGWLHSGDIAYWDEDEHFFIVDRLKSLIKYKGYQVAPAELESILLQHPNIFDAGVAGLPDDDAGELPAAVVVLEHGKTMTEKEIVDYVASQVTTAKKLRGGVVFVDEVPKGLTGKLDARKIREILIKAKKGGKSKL

NC(Cc1ccc(Oc2cc(I)c(O)c(I)c2)c(I)c1)C(=O)O (configuration not stated)
inactive: activity, negative = inhibition ([1]; parasite line A) 8.09% | activity, negative = inhibition ([1]; parasite line B) -0.518% | Potency (ATS189) | Potency (C2A) | Potency (CP191) | Potency (CP192) | Potency (CP201) | Potency (CP215) | Potency (CP237) | Potency (CP238) | Potency (CP268) | Potency (CP269) | Potency (CP286) | Potency (CP325) | Potency (CP329) | Potency (ECU) | Potency (FAB9) | Potency (JCK) | Potency (PC49)

C=CC[C@]1(O)CCC2C3CCC4=CCCCC4C3CCC21C (some centres not stated)
inactive: outcome [2] | Potency [3] | activity, negative = inhibition ([1]; parasite line A) -16.3% | activity, negative = inhibition ([1]; parasite line B) -3.62% | Potency (ATS189) | Potency (C2A) | Potency (CP191) | Potency (CP192) | Potency (CP201) | Potency (CP215) | Potency (CP237) | Potency (CP238) | Potency (CP268) | Potency (CP269) | Potency (CP286) | Potency (CP325) | Potency (CP329) | Potency (ECU) | Potency (FAB9) | Potency (JCK) | Potency (PC49)

CCCC(C)C1(CC)C(=O)NC(=S)NC1=O (configuration not stated)
inactive: outcome [2] | Potency [3] | activity, negative = inhibition ([1]; parasite line A) 0.271% | activity, negative = inhibition ([1]; parasite line B) 18% | Potency (ATS189) | Potency (C2A) | Potency (CP191) | Potency (CP201) | Potency (CP215) | Potency (CP237) | Potency (CP238) | Potency (CP268) | Potency (CP269) | Potency (CP286) | Potency (CP325) | Potency (CP329) | Potency (ECU) | Potency (FAB9) | Potency (JCK) | Potency (PC49)

C=C1CC2C(CC[C@]3(C)C(=O)CCC23)[C@]2(C)C=CC(=O)C=C12 (some centres not stated)
inactive: outcome [2] | Potency [3] | activity, negative = inhibition ([1]; parasite line B) 0.0393% | Potency (ATS189) | Potency (C2A) | Potency (CP191) | Potency (CP192) | Potency (CP201) | Potency (CP215) | Potency (CP237) | Potency (CP238) | Potency (CP268) | Potency (CP269) | Potency (CP286) | Potency (CP325) | Potency (CP329) | Potency (ECU) | Potency (FAB9) | Potency (JCK) | Potency (PC49)

CC(Cc1ccccc1)N(C)C (configuration not stated)
inactive: outcome [2] | Potency [3] | activity, negative = inhibition ([1]; parasite line A) 9.11% | activity, negative = inhibition ([1]; parasite line B) 11.3% | Potency (ATS189) | Potency (C2A) | Potency (CP191) | Potency (CP192) | Potency (CP201) | Potency (CP215) | Potency (CP237) | Potency (CP238) | Potency (CP269) | Potency (CP286) | Potency (CP325) | Potency (CP329) | Potency (ECU) | Potency (FAB9) | Potency (JCK) | Potency (PC49)

O=C1CC2OCC=C3CN4CC[C@]56c7ccccc7N1C5C2[C@H]3C[C@H]46 (some centres not stated)
inactive: outcome [2] | activity, negative = inhibition ([1]; parasite line B) -18.7% | Potency (CP191) | Potency (FAB9) | Potency (PC49)
active: Potency (CP237) 5.01 µM | Potency (CP238) 10 µM | Potency (CP325) 13.5 µM

CC(CO)NC(=O)C1C=C2c3cccc4[nH]cc(c34)CC2N(C)C1 (configuration not stated)
inactive: Potency [3] | activity, negative = inhibition ([1]; parasite line A) -10.6% | activity, negative = inhibition ([1]; parasite line B) -8.5% | Potency (ATS189) | Potency (C2A) | Potency (CP191) | Potency (CP192) | Potency (CP201) | Potency (CP215) | Potency (CP237) | Potency (CP238) | Potency (CP268) | Potency (CP269) | Potency (CP286) | Potency (CP325) | Potency (CP329) | Potency (ECU) | Potency (FAB9) | Potency (JCK) | Potency (PC49)

C[C@@H](N)[C@@H](O)c1ccc(O)c(O)c1
inactive: Potency [3] | activity, negative = inhibition ([1]; parasite line A) -5.35% | activity, negative = inhibition ([1]; parasite line B) 7.25% | Potency (ATS189) | Potency (C2A) | Potency (CP191) | Potency (CP192) | Potency (CP201) | Potency (CP215) | Potency (CP237) | Potency (CP238) | Potency (CP268) | Potency (CP269) | Potency (CP286) | Potency (CP325) | Potency (CP329) | Potency (ECU) | Potency (FAB9) | Potency (JCK) | Potency (PC49)

CC(C)CCC(=O)OC1CCC2C3CCC4=CC(=O)CC[C@]4(C)C3CC[C@]12C (some centres not stated)
active: Potency ([1]; parasite line A) 10 µM | Potency (ATS189) 8.91 µM | Potency (CP191) 6.31 µM | Potency (CP237) 11.2 µM | Potency (CP286) 4.47 µM | Potency (ECU) 10 µM
inactive: Potency [3] | Potency (CP192) | Potency (CP201) | Potency (CP215) | Potency (CP268) | Potency (CP269) | Potency (CP325) | Potency (CP329) | Potency (FAB9) | Potency (JCK) | Potency (PC49)

CN(C)[C@@H](Cc1ccccc1)c1ccccc1
inactive: outcome [2] | Potency [3] | activity, negative = inhibition ([1]; parasite line A) 6.12% | activity, negative = inhibition ([1]; parasite line B) 4.62% | Potency (ATS189) | Potency (C2A) | Potency (CP191) | Potency (CP192) | Potency (CP201) | Potency (CP215) | Potency (CP238) | Potency (CP268) | Potency (CP269) | Potency (CP286) | Potency (CP325) | Potency (CP329) | Potency (ECU) | Potency (FAB9) | Potency (JCK) | Potency (PC49)
active: Potency (CP237) 8.91 µM

O=C1CC2OCC=C3CN4CCC56c7ccccc7N1C5[C@H]2[C@H]3C[C@H]46 (some centres not stated) (tested in a mixture with another compound)
inactive: outcome [2] | Potency (ATS189) | Potency (C2A) | Potency (CP191) | Potency (CP192) | Potency (CP201) | Potency (CP237) | Potency (CP238) | Potency (CP268) | Potency (CP269) | Potency (CP325) | Potency (CP329) | Potency (JCK)

C[C@]12CC[C@H]3[C@@H](CC[C@@]45O[C@@H]4C(=O)C(C#N)C[C@]35C)[C@@H]1CC[C@@H]2O (some centres not stated)
inactive: outcome [2] | Potency [3] | Potency (CP192) | Potency (CP201) | Potency (CP215) | Potency (CP237) | Potency (CP238) | Potency (CP268) | Potency (CP269) | Potency (CP286) | Potency (CP325) | Potency (CP329) | Potency (FAB9) | Potency (JCK) | Potency (PC49)

C[C@]12CCC3C(CCC4=C(Cl)C(=O)CC[C@@]43C)C1CCC2O (some centres not stated)
inactive: outcome [2] | Potency [3] | activity, negative = inhibition ([1]; parasite line A) -5.63% | activity, negative = inhibition ([1]; parasite line B) -11.9% | Potency (ATS189) | Potency (C2A) | Potency (CP191) | Potency (CP192) | Potency (CP201) | Potency (CP215) | Potency (CP237) | Potency (CP238) | Potency (CP268) | Potency (CP269) | Potency (CP286) | Potency (CP325) | Potency (CP329) | Potency (ECU) | Potency (FAB9) | Potency (JCK) | Potency (PC49)

CC[C@]1([C@H]2O[C@@H]([C@@H]3O[C@](O)(CO)[C@@H](C)C[C@H]3C)C[C@H]2C)CC[C@@H]([C@]2(C)CC[C@@]3(C[C@@H](O)[C@@H](C)[C@@H]([C@H](C)[C@H](OC)[C@H](C)C(=O)O)O3)O2)O1
inactive: Potency [3]

CNC1=CN(O)C(c2ccccc2)=c2cc(Cl)ccc2=N1
inactive: Potency [3]
